Assay results as given in PubChem BioAssay (EPA / NIEHS).
The source holds several records for some structures; these can differ, active in one and inactive in another. Activity calls are given as the source filed them. The calls were made as follows: active = hit-call score of the fitted dose curve at least 0.9, where 1 is the maximum; inactive = score below 0.9.

Each compound was assayed on Cytochrome P450 (CYP24A1), CYP24A1 (gene 1591) (assay: LTEA_HepaRG_CYP24A1: Life Technologies and Expression Analysis (LTEA) Assay for Cytochrome P450 (CYP24A1) using HepaRG (AID 2283478)). Settings: mRNA level, 48 h; actives raise or lower the signal.
Outline: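 qRT-PCR read-out: CYP24A1 transcript levels normalized to three housekeeping genes, bidirectional curve fits against 0.5% DMSO baseline. Human HepaRG cells treated 48 h with chemicals at eight concentrations from 100 uM in half-log steps.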
For `O=C(O)C(F)(F)C(F)(F)C(F)(F)C(F)(F)C(F)(F)C(F)(F)C(F)(F)F`, the outcome was “inactive”. In the case of `CC(C)N(C(=O)COc1nnc(C(F)(F)F)s1)c1ccc(F)cc1`, the outcome is reported as “inactive”. For `OCCOc1ccccc1`, the outcome was “inactive”. With `O=C(Nc1ccccc1)Nc1cnns1` the outcome was “inactive”. In the case of `CNC(=O)CSP(=S)(OC)OC`, the outcome is reported as “inactive”. In the case of `ClC1C(Cl)C(Cl)C(Cl)C(Cl)C1Cl` (stereo not drawn), the outcome is reported as “inactive”. For `CCCN(CCC)c1c([N+](=O)[O-])cc(C(F)(F)F)cc1[N+](=O)[O-]`, the outcome was “inactive”. With `O=S(=O)(O)C(F)(F)C(F)(F)C(F)(F)C(F)(F)C(F)(F)C(F)(F)C(F)(F)C(F)(F)F` the AC50 was 3.16 nM (active) and the outcome was “inactive”. For `CN1CSC(=S)N(C)C1`, the outcome was “inactive”. `CC1(c2ccc(Oc3ccccc3)cc2)OC(=O)N(Nc2ccccc2)C1=O` (stereo not drawn) was tested, and the outcome was “inactive”. `O=C1c2ccccc2C(=O)N1SC(Cl)(Cl)Cl` was tested, and the outcome was “inactive”. For `CCOC1Oc2ccc(OS(C)(=O)=O)cc2C1(C)C` (stereo not drawn), the outcome was “inactive”. For `CC(C)(C)C(O)C(Oc1ccc(Cl)cc1)n1cncn1` (stereo not drawn), the outcome was “inactive”. `COc1nn(CSP(=S)(OC)OC)c(=O)s1` was tested, and the outcome was “inactive”. In the case of `O=C(NC(=O)c1c(F)cccc1F)Nc1ccc(OC(F)(F)C(F)OC(F)(F)F)c(Cl)c1` (stereo not drawn), the outcome is reported as “inactive”. `O=C(O)CCCOc1ccc(Cl)cc1Cl` was tested, and the outcome was “inactive”. `O=[N+]([O-])/N=C1\NCCN1Cc1ccc(Cl)nc1` was tested, and the outcome was “inactive”. With `Clc1ccccc1-c1nnc(-c2ccccc2Cl)nn1` the outcome was “inactive”. In the case of `Oc1cc(Cl)ccc1Oc1ccc(Cl)cc1Cl`, the outcome is reported as “inactive”. `CCC(C)Nc1c([N+](=O)[O-])cc(C(C)(C)C)cc1[N+](=O)[O-]` (stereo not drawn) was tested, and the outcome was “inactive”. In the case of `Oc1ccc(Cl)cc1Cc1ccccc1`, the outcome is reported as “inactive”. For `CNC(=O)/C=C(\C)OP(=O)(OC)OC`, the outcome was “inactive”.
